# From PubChem BioAssay (NCI)
# This is part of a sample that, as a whole, favours compounds with a hit. Of some 83,000 tested, about 20% had one in any assay.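 Percent growth is the endpoint: 0 to 100 indicates growth inhibition (40 means 60% inhibition), 0 means no net growth, and negative values indicate cell death.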 A number with no mark means an inactive call. The source made the active and inactive calls. Rule for the calls: active = growth percent below 10; inactive = the rest.
# System: OVCAR-4 ovarian
# Test: NCI-60 one-dose screen, 48 h (100 = growth as untreated, 0 = no growth, -100 = all killed)
# Details: 10 µM unless noted
row,Structure (SMILES),growth
1,Nc1cc(N)c(S(=O)(=O)O)cc1N=Nc1cc([N+](=O)[O-])ccc1O,109%
2,CC1CCN(CCCCCOc2ccc3oc4ccccc4c(=O)c3c2)CC1,77.3%
3,CCOC(=O)C1=C(C)n2nc(CC#N)c(C#N)c2NC1c1ccc(Cl)cc1 (stereo unspecified),99.3%
4,Cc1cccc(C)c1NCc1nnc(-c2ccco2)o1,101%
5,COC(=O)/C=C1\SC(=Nc2cccc(Cl)c2)N(CCc2c[nH]c3ccccc23)C1=O,62%
6,COc1ccc(C(C)c2cc(OC)c(OC)c(OC)c2)cc1 (stereo unspecified),34.3%
7,CCO/C=N/S(=O)(=O)c1cc2c(cc1Cl)NC=NS2(=O)=O,117%
8,COc1ccc([C@H]2[C@@H](F)C(=O)N2c2cc(OC)c(OC)c(OC)c2)cc1F,54.9%
9,O=C(CN1N=C(c2ccc(F)cc2)CCC1=O)Nc1nccs1,97.6%
10,Nc1cc(N)nc(SCC(=O)O)n1,106%
11,CCOC(=O)NCCc1nc2c([nH]1)c(=O)n(C)c(=O)n2C,107%
12,CC1(c2ccccc2Cl)NC(=O)NC1=O (stereo unspecified),109%
13,C=C1C(=O)O[C@H]2[C@H]1CC/C(COC(=O)n1ccnc1)=C\CC[C@@]1(C)O[C@@H]21,103%
14,COc1ccccc1-c1ccc2nc(NC(=O)Nc3cc(C(F)(F)F)cc(C(F)(F)F)c3)sc2c1,16.5%
15,O=C1NC(SCc2ccc(F)cc2)=N/C1=C/c1cccc(OCc2ccc(Cl)cc2)c1,-48.4% (active)
16,O=C(CCc1nnc2sc(OCc3ccccc3)nn12)c1nc2ccc([N+](=O)[O-])cc2[nH]1,102%
